# Source: PubChem BioAssay (National Center for Advancing Translational Sciences (NCATS))
# Rows were chosen to be rich in hits. Some 1.4% of all compounds tested hit in one or more screens of this group.
# SARS PLpro yeast: qHTS of Yeast-based Assay for SARS-CoV PLP | S. cerevisiae expressing SARS-CoV PLpro, growth rescue | Potency, µM (doses to about 32.9 µM), hits mostly activators | 330,000 tested, 0.19% active | AID 485353, 2010; calls by dose curve; further: nearly all actives have a fitted effect of over 55% in size
# AmpC detergent: qHTS Inhibitors of AmpC Beta-Lactamase (assay with detergent) | P00811 | Potency, µM (titrated, usually from 114 µM), actives largely listed as inhibitors | AmpC hydrolysis of nitrocefin, absorbance 480 nm, 0.01% Triton | 370,000 tested, 0.041% active; further: nearly all actives have a fitted effect of over 25% in size
# Target sequence (P00811 whole entry, looked up): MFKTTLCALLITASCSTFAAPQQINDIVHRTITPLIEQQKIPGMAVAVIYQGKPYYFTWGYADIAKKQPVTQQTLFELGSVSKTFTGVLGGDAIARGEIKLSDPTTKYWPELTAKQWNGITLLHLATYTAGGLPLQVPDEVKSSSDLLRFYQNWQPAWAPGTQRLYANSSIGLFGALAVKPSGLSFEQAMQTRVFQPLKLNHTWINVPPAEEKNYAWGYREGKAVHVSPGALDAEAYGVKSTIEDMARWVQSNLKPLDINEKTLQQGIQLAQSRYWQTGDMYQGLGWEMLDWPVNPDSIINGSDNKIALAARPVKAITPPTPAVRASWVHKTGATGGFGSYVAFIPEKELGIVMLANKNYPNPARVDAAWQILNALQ
#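 AmpC (5.3 nM in the dispensed reagent) in 20 mM phosphate pH 7.0 with 0.01% (detergent screen) or 0.0001% Triton X-100 was preincubated with compounds for 15 min at room temperature. Nitrocefin was then added from an 800 uM solution, and hydrolysis was followed at 480 nm.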
# Vaccinia mCherry: qHTS for Stage-Specific Inhibitors of Vaccinia Orthopoxvirus: mCherry Reporter Primary qHTS; Vaccinia virus mCherry reporter infection, fluorescence; Potency, µM (highest dose often 36.5 µM), usual class: inhibitors; 310,000 tested, 0.63% active; AID 720579, 2013; calls by dose curve; tested in A549 cells; further: nearly all actives have a fitted effect of over 35% in size
# AmpC no deterg: qHTS Inhibitors of AmpC Beta-Lactamase (assay without detergent); P00811; AmpC nitrocefin hydrolysis, absorbance 480 nm, 0.0001% Triton; Potency, µM (doses to about 57.1 µM), usual class: inhibitors; 330,000 tested, 0.52% active; further: nearly all actives have a fitted effect of over 20% in size
#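 AmpC (5.3 nM in the dispensed reagent) in 20 mM phosphate pH 7.0 with 0.01% (detergent screen) or 0.0001% Triton X-100 was preincubated with compounds for 15 min at room temperature. Nitrocefin was then added from an 800 uM solution, and hydrolysis was followed at 480 nm.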
# AMA1 RON2 block: qHTS for Inhibitors of AMA1-RON; Towards Development of Antimalarial Drug Lead: Primary Screen. AlphaScreen AMA1-biotinylated RON2 peptide binding. 360,000 tested, 0.2% active. AID 720542, 2013. Potency, µM (titrated, usually from 58.2 µM), usual class: inhibitors; further: nearly all actives have a fitted effect of over 45% in size
#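 AMA1 (3D7) with his tag at 25 nM final met compounds first, then biotinylated RON2 peptide at 25 nM; detection used donor plus acceptor beads, 10 µg/mL apiece, read by AlphaScreen after 30 min at room temperature.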
# VACV Venus inh: qHTS for Stage-Specific Inhibitors of Vaccinia Orthopoxvirus: Venus Reporter Primary qHTS; Vaccinia virus Venus reporter expression, fluorescence; Potency, µM (titrated, usually from 36.5 µM), most hits filed as inhibitors; AID 720580, 2013; 330,000 tested, 0.46% active; calls by dose curve; tested in A549 cells; further: nearly all actives have a fitted effect of over 30% in size
# A number is an active result; 0 = inactive; ? = inconclusive; - = no result shown; [ ] = dose if it differs, or a comment. Unless noted, the call rests on the fitted dose curve; in most records, active means well fitted curve in the direction sought with a large enough effect; inconclusive means small, poorly fitted or top-dose-only effect, or another doubt; inactive means no such curve, though single readings can be large; an effect the other way counts as inactive or inconclusive.
SMILES,SARS PLpro yeast,AmpC detergent,Vaccinia mCherry,AmpC no deterg,AMA1 RON2 block,VACV Venus inh
O=c1c2ccccc2nc(-c2ccc(Cl)cc2)n1CCCOc1ccccc1F,-,0,0,-,-,0
CCc1cccc(C)c1NC(=O)CCCn1c(C)c2cnn(-c3ccccc3)c(=O)c2c1C,-,0,0,-,-,0
O=C(NCc1cccnc1)Nc1cccc(C(F)(F)F)c1,0,?,0,0,0,0
O=C(N/N=C/c1ccncc1)c1cnccn1,0,0,0[7.34 µM],0,0,0[7.34 µM]
COc1cc(CN2CCCC(n3cc(C(=O)N4CCCC4)nn3)C2)cc(OC)c1 (stereo not drawn),-,-,0,-,-,0
CCN(CC)CCNC(=O)c1nn(-c2ccc(Cl)cc2)c2c1CCc1cc(OC)ccc1-2,-,-,?,-,0,13µM
Nc1ccn(C2OC(COP(=O)(O)O)C(O)C2O)c(=O)n1 (stereo not drawn),-,-,32µM,-,0,?
O=C(Cc1cccc2ccccc12)N/N=C/c1ccc(OC(=O)/C=C/c2ccco2)cc1,0,?,0,35µM,0,0
CC(C)(C)OC(=O)N1CCC(NC(=O)c2[nH]cnc2C(=O)Nc2ccc(Cl)cc2)CC1,0,0,0,0,0,14µM
Cc1cc(-c2ccnc(-n3ncc(C(=O)N(C)CC(O)c4ccccc4)c3C)n2)c(C)s1 (stereo not drawn),-,-,0,-,-,0
CN1CC(C(=O)c2ccc(Cl)cc2)C(c2ccc(N(C)C)cc2)C1 (stereo not drawn),0,0,-,0,?,-
O=C(Nc1nc(-c2ccccn2)cs1)c1ccco1,0,0,2.5µM,0,0,?
COC(=O)c1cc(NC(=O)C2COc3ccccc3O2)cc(C(=O)OC)c1 (stereo not drawn),0,0,-,0.22µM,0,-
CCOc1ccc(S(=O)(=O)N(CC)CC)cc1NS(=O)(=O)c1ccc(F)c(F)c1F,0,0,4µM,0,0,4.5µM
C/C(=N\NC(=S)NC(C)C)c1ccc(Cl)s1,?,?,0,0,0,0
C=CCN=c1scc(-c2ccc(F)cc2)n1/N=C/c1ccccn1,0,0,0,0,?,0
COc1ccc(CCNC(=O)CCn2c(=O)c3ccccc3n(Cc3cc(C)ccc3C)c2=O)cc1OC,-,0,0,-,-,0
Cc1nc(NC(=O)c2ccccc2)sc1-c1csc(Nc2cccc(F)c2)n1,0,0,-,16µM,-,-
C=CC[C@H](CC(=O)N(CCO)Cc1ccccc1)C(=O)N[C@@H](COC(=O)[C@@H](CC=C)CC(=O)OC(C)(C)C)Cc1c[nH]c2ccccc12,0,-,?,0,0,11µM
COc1ccc(C)cc1Nc1n[n+](-c2ccccc2)c(-c2c(OC)ccc3ccccc23)s1,0,0,14µM,0,?,?
C[C@H]1CCCCO[C@H](CN(C)CC2CCCCC2)[C@@H](C)CN([C@@H](C)CO)C(=O)c2cc(NS(=O)(=O)c3ccccc3)ccc2O1,-,-,0,-,0,?
N#C/C(=C\c1ccccn1)c1ccccn1,0,0,3.55µM,0,0,?
COc1cccc(CC2(CO)CCCN(Cc3[nH]c4ccc(C)cc4c3C)C2)c1 (stereo not drawn),0,0,11µM,0,0,?
O=C(NCc1ccc2[nH]c3c(c2c1)CCCC3)c1ccc(S(=O)(=O)N2CCCC2)cc1,0,0,0,0,0,0
CC12CC[C@H]3[C@@H](CCC4(O)C[C@H](O)CCC34/C=N/NC(=O)c3ccccc3Cl)C1(O)CCC2C1=CC(=O)OC1 (stereo partly drawn),0,0,-,0,0,-
SMILES,SARS PLpro yeast,AmpC detergent,Vaccinia mCherry,AmpC no deterg,AMA1 RON2 block,VACV Venus inh
CCN(CC)c1ccc(/C=N/NC(=O)c2ccc3nc[nH]c3c2)c(O)c1,3.2µM,0,11µM,0,0,?
O=C(CSc1nnc(SCc2cccc3ccccc23)s1)N/N=C/c1c[nH]c2ccccc12,0,0,?,0,0,?
COc1ccc(C)cc1Nc1n[n+](-c2ccccc2)c(-c2cc(OC)c(OC)cc2Br)s1,0,?,0,0,0,?
CCCc1nc(SC2CCCC2)c2c(=O)n(C)c(=O)n(C)c2n1,0,?,0,35µM,0,0
COc1cccc(/C=N/Nc2snc(SC)c2C#N)c1O,0,?,10µM,0,0,7.9µM
Cc1ccn(CCC(=O)NCC2Cc3cc(Cl)cc(-c4ccc5[nH]ccc5c4)c3O2)n1 (stereo not drawn),-,-,0,-,-,0
COc1ccc(CN2C(=O)NC(=O)/C(=C/c3ccoc3)C2=O)cc1,0,0,-,10µM,0,-
CCCN(CCC)c1nc(Cl)nc(NCc2ccco2)n1,0,0,-,0.16µM,0,-
Cc1ccccc1NC1=C(Cl)C(=O)OC1OC(=O)c1ccccc1C (stereo not drawn),0,20µM,?,10µM,0,?
Cc1cccnc1NCc1ccc(O)c2ncccc12,?,0,14µM,0,0,?
Cc1ccccc1NC(=O)CSc1nc(N)c2c3c(sc2n1)CSC(C)(C)C3,0,?,0,16µM,0,?
CCc1cc2c(=O)[nH]c(-c3ccccn3)nc2s1,?,0,2.82µM,0,0,?
Cc1ccc(OCc2nc(-c3ccc(C(=O)N4CCN(c5cc(Cl)ccc5C)CC4)cc3)oc2C)cc1,-,0,0,-,-,0
COc1cc(/C=N\NC(=O)CNC(=O)C(c2ccccc2)c2ccccc2)ccc1O,0,0,0,0,0,0
CCOc1ccc(CCNC(=O)c2cccc(-n3c(C)nc4cccnc43)c2C)cc1,-,0,0,-,-,0
O=C(COc1ccccc1C(=O)N/N=C\c1ccc(O)c(O)c1)N/N=C/c1ccc(O)c(O)c1,0,?,0,40µM,?,0
O=C(Nc1ccc(Cl)cc1)Nc1ccc(Cl)c(Cl)c1,0,0,13µM,0,0,11µM
COc1ccc(C(=O)NCCN2Cc3ccccc3OC(c3ccsc3)C2)c(OC)n1 (stereo not drawn),-,-,0,-,-,0
CCc1cc(C(=O)NCC2Cc3cc(C)cc(-c4cc(C(C)=O)ccc4F)c3O2)n(C)n1 (stereo not drawn),-,-,0,-,-,0
CCCn1c(CN2CCN(c3ccc(OC)cc3)CC2)nc2c1c(=O)[nH]c(=O)n2C,-,0,0,-,-,0
COc1cc(/C=C/CN2CCOc3ccc(C(O)c4cccnc4)cc3C2)ccc1O (stereo not drawn),-,-,0,-,-,0
COc1ccc(CCNC(=S)NC(=O)c2ccc(Br)cc2)cc1OC,0,0,-,0,0,-
